Assay results as given in PubChem BioAssay (Tox21).
Several values for one entry are separate records, joined by “and”; a condition that tells them apart may be missing. Equal entries are not always repeated. Records with an inconclusive call do not appear. The source holds several records for some structures; these can differ, active in one and inactive in another. Activity calls are given as the source filed them. Unless noted, calls follow the shape of the full dose curve.

Experiments:
[1] = Nuclear factor erythroid 2-related factor 2/antioxidant responsive element (Nrf2/ARE) small molecule agonists: qHTS cell viability counter screen in human keratinocytes (AID 1919968; active = well fitted curve in the direction sought with a large enough effect in the repeat runs; an effect the other way counts as inactive or inconclusive; also: nearly all actives have a fitted effect of over 55% in size; also: potency is read from the fitted curve at half-maximal effect)
How it was run: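 CellTiter-Fluor fluorescence, read 1 h after reagent, gave viability in the same wells as the ARE-luciferase assay. KeratinoSens cells (1,500/well) had 23 h compound exposure at 37 C/5% CO2 following 5 h plating.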

[2] = Nuclear factor erythroid 2-related factor 2/antioxidant responsive element (Nrf2/ARE) small molecule agonists: luciferase reporter gene qHTS assay in human keratinocytes (AID 1919969); also: nearly all actives have a fitted effect of over 35% in size
[3] = target: Gonadotropin-releasing hormone receptor (Homo sapiens) (UniProt P30968); assay: Human gonadotropin-releasing hormone receptor (GnRHR) small molecule agonists, calcium flux assay in GnRHR-HEK293 cells (AID 1920063); also: nearly all actives have a fitted effect of over 35% in size
How it was run: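 Agonist mode: compounds at 15 concentrations, in triplicate, went onto calcium dye-loaded GnRHR-HEK293 cells. Intracellular calcium was then followed as 480/540 nm fluorescence at 1 s intervals over 3 min.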

[4] = target: KiSS-1 receptor (Homo sapiens) (UniProt Q969F8); assay: Human kisspeptin (KISS1R) small molecule agonists, calcium flux assay in KISS1R-HEK293 cells (AID 1920064; active = well fitted curve in the direction sought with a large enough effect in the repeat runs; an effect the other way counts as inactive or inconclusive)
How it was run: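 Agonist mode: intracellular calcium rise tracked at 1 s intervals over 3 min (480/540 nm) immediately after compound addition to dye-loaded KISS1R-HEK293 stable cells. Each compound tested at 15 concentrations in triplicate.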

[5] = G protein-coupled receptor (GPCR) small molecule agonists, calcium flux assay: HEK293 wild type cell line counter screen (AID 1920065)
How it was run: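 Calcium flux counter screen: compound added in agonist mode at 15 concentrations in triplicate to dye-loaded parental HEK293 cells. Fluorescence (480/540) read kinetically for 3 min; ATP served as positive control.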

[6] = p53 small molecule agonists, cell-based qHTS assay with human liver microsomes (AID 1963577);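 also: p53 response element beta-lactamase reporter cells with liver microsomes plus NADPH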
How it was run: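 With metabolic activation: human liver microsomes (0.5 mg/mL final) plus NADPH (0.5 mg/mL final) added alongside compounds to p53RE-bla cells; 16 h 37 C exposure; beta-lactamase read by LiveBLAzer fluorescence.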

[7] = p53 small molecule agonists, cell-based qHTS assay with rat liver microsomes (AID 1963578)
How it was run: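 Metabolic activation by rat liver microsomes and NADPH, each 0.5 mg/mL final, added right after compounds to p53RE-bla reporter cells (4,000/well, plated 5 h earlier). 16 h at 37 C, then LiveBLAzer substrate for 2 h at room temperature in the dark; fluorescence read-out.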

[8] = p53 small molecule agonists, cell-based qHTS assay with human liver microsomes: qHTS cell viability counter screen (AID 1963579); also: nearly all actives have a fitted effect of over 45% in size
How it was run: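 Metabolic activation used human liver microsomes and NADPH, both 0.5 mg/mL final, over 16 hours at 37 C on p53RE-bla cells (4,000/well). Cytotoxicity measured by CellTiter-Glo luminescence, 30 min at room temperature.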

[9] = p53 small molecule agonists, cell-based qHTS assay: qHTS cell viability counter screen (AID 1963581); also: nearly all actives have a fitted effect of over 45% in size
How it was run: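 Counter screen read by CellTiter-Glo luminescence (ATP content, 30 min at room temperature), run in the same wells as the beta-lactamase reporter read. HCT-116 p53RE-bla cells saw compounds for 16 h at 37 C.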

[10] = target: 5-hydroxytryptamine receptor 2A (Homo sapiens) (UniProt P28223); assay: 5-hydroxytryptamine receptor 2A (HTR2A) small molecule antagonists, cell-based qHTS assay (AID 1963586); also: nearly all actives have a fitted effect of over 45% in size
How it was run: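 CHO cells stably expressing human HTR2A were plated for 18 h at 37 C, then loaded with calcium dye for 1 h. Compounds were preincubated 5 min at room temperature before DOI (4 nM solution) was added. Kinetic fluorescence was read for 3 min.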

[11] = target: 5-hydroxytryptamine receptor 2A (Homo sapiens) (UniProt P28223); assay: 5-hydroxytryptamine receptor 2A (HTR2A) small molecule agonists, cell-based qHTS assay (AID 1963587); also: nearly all actives have a fitted effect of over 30% in size
How it was run: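 CHO cells stably expressing human HTR2A, plated 18 h, loaded with calcium dye 1 h at 37 C. Agonist mode: compounds added and intracellular calcium fluorescence recorded kinetically for 2 min at 1 sec intervals.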

[12] = target: Muscarinic acetylcholine receptor M1 (Homo sapiens) (UniProt P11229); assay: Cholinergic receptor muscarinic 1 (CHRM1) small molecule antagonists, cell-based qHTS assay (AID 1963588); also: nearly all actives have a fitted effect of over 40% in size
How it was run: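 Compounds were tested at 15 concentrations in three independent runs. Dye-loaded CHRM1-CHO cells were exposed 5 min at room temperature before stimulation by acetylcholine added at 50nM. Intracellular calcium was read kinetically on FDSS for 3 min.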

[13] = cAMP Responsive Elements (CRE) small molecule antagonists, cell-based qHTS assay (AID 1963591; active = well fitted inhibition curve with a large enough effect in the signal ratio in the repeat runs, not every such curve was filed as active; the % refers to the signal ratio)
How it was run: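 Antagonist mode: compounds are added alongside the adenylyl cyclase activator NKH477 (0.25 uM final) to CRE-bla HEK293T cells for 3 h. LiveBLAzer FRET substrate, 2 h at room temperature, reports bla expression.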

[14] = target: Beta-2 adrenergic receptor (Homo sapiens) (UniProt P07550); assay: Adrenergic beta2 receptor (ADRB2) small molecule antagonists, cell-based qHTS assay (AID 1963592); also: nearly all actives have a fitted effect of over 50% in size; also: potency is read from the fitted curve at half-maximal effect
How it was run: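 Assay format: CHO-ADRB2 cells, 18-20hr seeding at 37C/5% CO2, then compound plus 1nM isoproterenol agonist mix for 0.5hr RT. Homogeneous time-resolved fluorescence cAMP detection after 1hr, expressed as 665/615 nm ratio.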

[15] = target: D(2) dopamine receptor (Homo sapiens) (UniProt P14416); assay: Dopamine D2 receptor (DRD2) small molecule agonists, cell-based qHTS assay (AID 1963594); also: nearly all actives have a fitted effect of over 35% in size
How it was run: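 HEK293 cells stably expressing human DRD2, pre-treated with PDE inhibitor Ro20-1724 (0.1 mM final) and compound 10 min at room temperature, then stimulated with NKH477 (200nM […]) for 30 min. cAMP read by HTRF (665/620 nm).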

[16] = target: D(2) dopamine receptor (Homo sapiens) (UniProt P14416); assay: Dopamine D2 receptor (DRD2) small molecule antagonists, cell-based qHTS assay (AID 1963595; active = well fitted inhibition curve with a large enough effect in the signal ratio in the repeat runs, with a control signal flat; the % refers to the signal ratio)
How it was run: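 DRD2-HEK293; 0.1 mM Ro20-1724; cpd 10 min RT; NKH477 200 nM + quinpirole 12 nM, 30 min RT; HTRF cAMP (cAMP-d2/anti-cAMP cryptate), 665/620 nm ratio after 1 h.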

[17] = target: Muscarinic acetylcholine receptor M1 (Homo sapiens) (UniProt P11229); assay: Cholinergic receptor muscarinic 1 (CHRM1) small molecule agonists, cell-based qHTS assay (AID 1963589); also: nearly all actives have a fitted effect of over 35% in size
How it was run: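 Agonist-mode calcium-flux screen: compounds at 15 concentrations, three independent runs, were pin-transferred onto dye-loaded human CHRM1-CHO cells. Fluorescence was then recorded kinetically every second over minutes.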

[18] = cAMP Responsive Elements (CRE) small molecule agonists, cell-based qHTS assay (AID 1963590)
How it was run: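 Agonist mode: compound added to CRE-bla HEK 293T cells (2,000/well, 18 h after plating) for 3 h at 37 C/5% CO2. Reporter activity detected via FRET beta-lactamase substrate, 2 h room-temperature loading.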

[19] = p53 small molecule agonists, cell-based qHTS assay (AID 1963582; active = well fitted activation curve with a large enough effect in the signal ratio in the repeat runs, not every such curve was filed as active; the % refers to the signal ratio)
How it was run: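 Read-out is beta-lactamase FRET fluorescence after 2 h at room temperature with LiveBLAzer B/G substrate. p53 response element-bla cells were treated 16 h at 37 C with compounds in DMSO, added 5 h after seeding.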

[20] = p53 small molecule agonists, cell-based qHTS assay with rat liver microsomes: qHTS cell viability counter screen (AID 1963580); also: nearly all actives have a fitted effect of over 45% in size; also: potency is read from the fitted curve at half-maximal effect
How it was run: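 Cytotoxicity counter screen: intracellular ATP measured by CellTiter-Glo luminescence in the same wells as the beta-lactamase reporter read, on HCT-116 p53RE-bla cells exposed 16 h at 37 C to compounds with rat liver microsomes and NADPH, each 0.5 mg/mL final.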
% is scaled to controls: 0 for no effect and ±100 for the full control effect.

Muscarinic acetylcholine receptor M1 (Homo sapiens), sequence (P11229 whole entry, looked up): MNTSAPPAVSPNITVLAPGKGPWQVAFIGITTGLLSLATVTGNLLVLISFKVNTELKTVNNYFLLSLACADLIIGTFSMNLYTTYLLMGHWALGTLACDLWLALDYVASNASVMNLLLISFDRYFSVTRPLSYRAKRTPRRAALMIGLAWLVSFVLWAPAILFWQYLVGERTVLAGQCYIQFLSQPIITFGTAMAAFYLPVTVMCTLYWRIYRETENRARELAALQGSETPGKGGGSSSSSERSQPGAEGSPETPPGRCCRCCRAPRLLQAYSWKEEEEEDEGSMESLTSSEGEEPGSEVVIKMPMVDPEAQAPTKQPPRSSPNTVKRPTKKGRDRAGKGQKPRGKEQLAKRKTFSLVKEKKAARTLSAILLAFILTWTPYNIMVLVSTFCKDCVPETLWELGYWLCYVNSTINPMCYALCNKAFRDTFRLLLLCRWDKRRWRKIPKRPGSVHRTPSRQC
Gonadotropin-releasing hormone receptor (Homo sapiens), sequence (P30968 whole entry, looked up): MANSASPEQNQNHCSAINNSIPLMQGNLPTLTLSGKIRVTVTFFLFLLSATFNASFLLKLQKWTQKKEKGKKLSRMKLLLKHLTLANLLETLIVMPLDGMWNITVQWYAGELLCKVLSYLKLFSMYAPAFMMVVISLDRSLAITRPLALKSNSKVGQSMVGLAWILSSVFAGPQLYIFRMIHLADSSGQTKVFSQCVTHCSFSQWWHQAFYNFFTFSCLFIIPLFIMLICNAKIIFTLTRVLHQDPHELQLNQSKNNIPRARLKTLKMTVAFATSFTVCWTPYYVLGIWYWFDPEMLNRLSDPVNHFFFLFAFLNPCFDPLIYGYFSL
D(2) dopamine receptor (Homo sapiens), sequence (P14416 whole entry, looked up): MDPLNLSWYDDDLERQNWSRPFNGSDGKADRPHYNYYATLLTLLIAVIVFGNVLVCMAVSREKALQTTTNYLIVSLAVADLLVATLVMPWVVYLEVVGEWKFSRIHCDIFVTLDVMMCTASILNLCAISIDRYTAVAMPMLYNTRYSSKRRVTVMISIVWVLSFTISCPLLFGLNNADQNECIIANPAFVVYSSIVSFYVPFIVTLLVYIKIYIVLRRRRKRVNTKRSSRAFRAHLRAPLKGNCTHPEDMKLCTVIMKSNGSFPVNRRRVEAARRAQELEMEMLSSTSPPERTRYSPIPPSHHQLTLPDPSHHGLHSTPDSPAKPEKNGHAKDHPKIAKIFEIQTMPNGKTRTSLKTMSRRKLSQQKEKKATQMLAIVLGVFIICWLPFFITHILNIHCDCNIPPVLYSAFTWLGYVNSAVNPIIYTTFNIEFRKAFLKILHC
Beta-2 adrenergic receptor (Homo sapiens), sequence (P07550 whole entry, looked up): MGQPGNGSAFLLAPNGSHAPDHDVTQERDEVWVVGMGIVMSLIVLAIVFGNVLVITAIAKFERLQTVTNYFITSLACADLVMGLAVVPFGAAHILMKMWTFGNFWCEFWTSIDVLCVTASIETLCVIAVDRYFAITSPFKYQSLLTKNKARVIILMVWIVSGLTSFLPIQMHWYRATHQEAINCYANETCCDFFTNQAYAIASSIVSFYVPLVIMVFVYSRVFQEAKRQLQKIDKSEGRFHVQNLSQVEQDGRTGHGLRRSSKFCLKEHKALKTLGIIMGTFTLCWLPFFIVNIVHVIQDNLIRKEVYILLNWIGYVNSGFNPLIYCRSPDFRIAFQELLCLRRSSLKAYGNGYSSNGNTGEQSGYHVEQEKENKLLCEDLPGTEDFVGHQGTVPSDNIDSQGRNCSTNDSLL
KiSS-1 receptor (Homo sapiens), sequence (Q969F8 whole entry, looked up): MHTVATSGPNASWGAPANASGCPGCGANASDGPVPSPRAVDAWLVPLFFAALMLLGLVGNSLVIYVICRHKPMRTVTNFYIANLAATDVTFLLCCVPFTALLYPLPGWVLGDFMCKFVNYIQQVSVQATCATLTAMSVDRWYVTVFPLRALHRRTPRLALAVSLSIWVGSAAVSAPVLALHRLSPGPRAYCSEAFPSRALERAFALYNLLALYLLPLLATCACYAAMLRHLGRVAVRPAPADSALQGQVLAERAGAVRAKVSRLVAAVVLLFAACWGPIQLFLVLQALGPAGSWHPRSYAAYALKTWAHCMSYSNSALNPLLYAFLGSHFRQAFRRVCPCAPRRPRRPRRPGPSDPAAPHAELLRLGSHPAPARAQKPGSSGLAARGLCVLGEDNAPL
5-hydroxytryptamine receptor 2A (Homo sapiens), sequence (P28223 whole entry, looked up): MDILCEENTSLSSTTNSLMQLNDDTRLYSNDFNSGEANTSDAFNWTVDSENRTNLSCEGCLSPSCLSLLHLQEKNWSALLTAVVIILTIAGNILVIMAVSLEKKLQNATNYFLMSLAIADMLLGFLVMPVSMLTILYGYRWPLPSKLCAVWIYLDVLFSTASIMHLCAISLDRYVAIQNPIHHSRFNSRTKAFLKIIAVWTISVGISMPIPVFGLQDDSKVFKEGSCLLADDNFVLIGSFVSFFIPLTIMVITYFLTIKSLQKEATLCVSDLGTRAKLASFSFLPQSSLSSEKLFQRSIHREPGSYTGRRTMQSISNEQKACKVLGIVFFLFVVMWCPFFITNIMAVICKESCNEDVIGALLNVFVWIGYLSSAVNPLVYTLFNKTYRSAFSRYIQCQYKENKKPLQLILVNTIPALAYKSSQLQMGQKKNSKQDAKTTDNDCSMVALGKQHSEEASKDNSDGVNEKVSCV

CN(C)C
inactive: Potency [1] | Potency [2] | Potency [3] | Potency [4] | Potency [5] | Potency [6] | Potency [7] | Potency [8] | Potency [9] | Potency [10] | Potency [11] | Potency [12] | Potency [13] | Potency [14] | Potency [15] | Potency [16]

O=c1cc[nH]c(=O)[nH]1
inactive: Potency [1] | Potency [2] | Potency [3] | Potency [4] | Potency [5] | Potency [6] | Potency [7] | Potency [8] | Potency [9] | Potency [10] | Potency [11] | Potency [12] | Potency [17] | Potency [18] | Potency [13] | Potency [14] | Potency [15] | Potency [16]

CCC[C@H](N[C@@H](C)C(=O)N1[C@H](C(=O)O)C[C@@H]2CCCC[C@@H]21)C(=O)OCC
inactive: Potency [1] | Potency [2] | Potency [3] | Potency [4] | Potency [5] | Potency [6] | Potency [7] | activity change, negative = cytotoxicity [8] -3.18% [at 13.5 µM] | Potency [19] | Potency [10] | Potency [11] | Potency [12] | Potency [17] | Potency [18] | Potency [13] | Potency [15] | Potency [16]

CCCCCCCC(=O)OCC(COC(=O)CCCCCCC)OC(=O)CCCCCCC
inactive: Potency [1] | Potency [2] | Potency [3] | Potency [4] | Potency [5] | Potency [6] | Potency [7] | Potency [20] | Potency [9] | Potency [19] | Potency [10] | Potency [11] | Potency [17] | Potency [18] | Potency [13] | Potency [14] | Potency [15] | Potency [16]

Nc1ncnc2nc[nH]c12
inactive: Potency [1] | Potency [2] | Potency [3] | Potency [4] | Potency [5] | Potency [6] | Potency [7] | Potency [20] | Potency [9] | Potency [10] | Potency [11] | Potency [12] | Potency [17] | Potency [18] | Potency [13] | Potency [14] | Potency [15] | Potency [16]

Cc1cc(Cc2cc(C)cc(C(C)(C)C)c2O)c(O)c(C(C)(C)C)c1
34.6 µM (active) and inactive: Potency [14]
inactive and 36.3 µM (active): Potency [20]
active: Potency [1] 13.8 µM and 13.7 µM
inactive: Potency [2] | Potency [3] | Potency [4] | Potency [5] | Potency [6] | Potency [7] | Potency [9] | Potency [10] | Potency [11] | Potency [12] | Potency [17] | Potency [15]

COc1cc(OC)c(C(=O)CCCN2CCCC2)c(OC)c1
inactive: Potency [1] | Potency [2] | Potency [3] | Potency [4] | Potency [5] | Potency [6] | Potency [7] | Potency [20] | Potency [9] | Potency [19] | Potency [18] | Potency [13] | Potency [14] | Potency [15] | Potency [16]

CCCCOCCOCCOC(C)=O
inactive: Potency [1] | Potency [2] | Potency [3] | Potency [4] | Potency [5] | Potency [6] | Potency [7] | Potency [20] | Potency [9] | Potency [19] | Potency [10] | Potency [11] | Potency [12] | Potency [18] | Potency [13] | Potency [14] | Potency [15] | Potency [16]
